Only some compounds are listed: those with a hit (about 18% of all), similar ones and a draw of the others.
CtBP-E1A blk: blocks the CtBP interaction with E1A; AlphaScreen GST-E1A/His-CtBP binding, 1536-well; hits give low values; activity change, % (test concentration not listed); 340,000 compounds, 0.49% hits; AID 651724; in the data active = activity change below about -65%; inconclusive = mostly about -30% to -63%
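Steps: dispense buffer (Tris pH 8.0, NaCl 300 mM, TCEP 1 mM, BSA, Tween 20); add 5X protein mix (GST-E1A, His-CtBP, 125 nM each); pin 23 nL compound; 2 h at 37 °C, dark; add 5X beads (50 ug/mL); 1 h; read.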
Six1-Eya2 blk: inhibitors of human Six1/Eya2 interaction | Q15475+O00167 | AlphaScreen GST-Six1/His-Eya2 binding, biochemical; hits give low values | activity change, % (concentration not given with the values) | 360,000 compounds, 0.56% hits | AID 651725; in the data active = activity change below about -65%; inconclusive = mostly about -30% to -63%
Target sequence (O00167 whole entry, looked up): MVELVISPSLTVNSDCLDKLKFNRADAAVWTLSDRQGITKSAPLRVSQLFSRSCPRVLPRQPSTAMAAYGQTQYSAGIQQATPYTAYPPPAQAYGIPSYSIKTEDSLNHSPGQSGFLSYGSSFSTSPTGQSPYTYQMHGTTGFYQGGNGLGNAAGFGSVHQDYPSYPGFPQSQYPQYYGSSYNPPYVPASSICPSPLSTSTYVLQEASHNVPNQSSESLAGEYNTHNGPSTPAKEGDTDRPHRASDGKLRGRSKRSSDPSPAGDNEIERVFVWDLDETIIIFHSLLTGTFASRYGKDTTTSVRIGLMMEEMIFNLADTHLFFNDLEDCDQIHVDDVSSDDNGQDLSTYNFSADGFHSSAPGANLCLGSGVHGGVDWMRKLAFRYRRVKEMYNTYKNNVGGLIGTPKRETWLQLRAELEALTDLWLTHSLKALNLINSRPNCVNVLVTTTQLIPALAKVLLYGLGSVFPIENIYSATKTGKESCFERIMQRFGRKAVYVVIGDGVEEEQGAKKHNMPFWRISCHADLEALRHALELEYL
Target sequence (Q15475 whole entry, looked up): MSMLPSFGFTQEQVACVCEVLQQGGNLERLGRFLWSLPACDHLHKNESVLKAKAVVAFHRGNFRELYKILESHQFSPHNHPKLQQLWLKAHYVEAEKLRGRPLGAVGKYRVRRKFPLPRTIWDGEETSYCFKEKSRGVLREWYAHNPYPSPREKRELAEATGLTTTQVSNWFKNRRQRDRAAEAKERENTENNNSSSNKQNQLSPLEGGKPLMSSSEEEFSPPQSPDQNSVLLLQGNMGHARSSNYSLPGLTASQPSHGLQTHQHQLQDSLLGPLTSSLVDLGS
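Compounds are tested against tagged Six1 and Eya2 proteins bridged by glutathione donor and nickel acceptor beads; after a one-hour incubation at 37 °C without light, AlphaScreen emission is recorded.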
IL1B secr inh: blocks inflammasome-driven IL-1 beta release; THP-1 LPS/ATP IL-1B secretion, AlphaLISA, 16 h; hits give low values; activity change, % at 57.5 µM; 360,000 compounds, 4.7% hits; AID 743279; in the data active = activity change below about -50%; inconclusive = mostly about -30% to -49%
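Secreted IL-1B measured by AlphaLISA bead assay after 16 h compound exposure of THP-1 cells; compounds (final up to 57.5 uM) added 1 h before LPS (250 ng/mL) and ATP (1.25 mM) stimulation; lower signal means less secretion.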
TDP1 cell noCPT: qHTS for Inhibitors of human tyrosyl-DNA phosphodiesterase 1 (TDP1): qHTS in cells in absence of CPT; AID 686978, 2013; DT40 Tdp1-/- hTDP1 cells, no CPT, ATP luminescence, 48 h; Potency, µM (series often up to 46.2 µM), usual class: inhibitors; 420,000 compounds, 15% hits; also: nearly all actives have a fitted effect of over 55% in size
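Growth kinetics read by CellTiter-Glo luminescence after ≥48 hr at 37 °C. Cells: DT40 Tdp1-/- stably carrying human TDP1, 400 per well, compound exposure in the absence of CPT (DMSO vehicle).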
TDP1 block: inhibitors of human tyrosyl-DNA phosphodiesterase TDP1; Q9NUW8; recombinant TDP1, AlphaScreen DNA substrate cleavage; 350,000 compounds, 0.28% hits; Potency, µM (series often up to 130 µM), most hits filed as inhibitors; AID 485290; also: nearly all actives have a fitted effect of over 40% in size
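Compounds were preincubated with Tdp1 (1 nM final) for 15 min at room temperature before substrate (15 nM final) started a 5 min reaction; beads (10 ug/ml final) were then added for 10 min before AlphaScreen detection.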
DT40 TDP1 CPT: growth inhibition of DT40 Tdp1-/-;hTDP1 cells with camptothecin (screen for TDP1 inhibitors). 420,000 compounds, 12% hits. Potency, µM (doses to about 46.2 µM), actives largely listed as inhibitors. chicken DT40 Tdp1-/-;hTDP1 cells + 20 nM CPT, ATP luminescence, 48 h; also: nearly all actives have a fitted effect of over 55% in size
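Chicken DT40 Tdp1-/- cells complemented with human TDP1, 400 cells/well, exposed to compounds plus 20 nM camptothecin for at least 48 h at 37 C; viability read as ATP content by CellTiter-Glo luminescence.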
A number is an active result; - = inactive; ? = inconclusive; . = no result given; [ ] = another dose, or the depositor's remark. Unless noted, calls follow the shape of the dose curve; as a rule, active = well fitted curve in the direction sought with a large enough effect; inconclusive = small, poorly fitted or top-dose-only effect, or another doubt; inactive = no such curve, though single readings can be large; an effect the other way counts as inactive or inconclusive.

SMILES	CtBP-E1A blk	Six1-Eya2 blk	IL1B secr inh	TDP1 cell noCPT	TDP1 block	DT40 TDP1 CPT
O=C(NCC(O)c1ccc([N+](=O)[O-])cc1)c1cccc(S(=O)(=O)N2CCOCC2)c1 (stereo not given)	-	-	-	?	-	-
CC(=O)c1cc(-c2ccc(F)cc2)n(CC(=O)NC2CCCCCC2)c1C	.	.	.	16µM	-	?
CCOC(=O)c1ccc(N2Cc3ccccc3C2=NC(=O)c2cccs2)cc1	-	-	-	?	-	18µM
CC(C)(C)c1ccc(C(=O)N2CCC2(C)C(=O)Nc2cccc3ncccc23)cc1 (stereo not given)	-	-	-	21µM	.	23µM
CCCCC[C@@H](C)N1C[C@H](COCc2ccccc2)Oc2cc(N3CCC[C@H]3COC)ccc2S1(=O)=O	-	-	-	6.5µM	.	5.8µM
CC1CCc2c(sc3[nH]c(=S)n(C)c(=O)c23)C1 (stereo not given)	-	-	-	?	.	-
Cc1cccc(N(Cc2ccccc2)C(=O)Cc2ccc(S(=O)(=O)N3CCOCC3)s2)c1	-	-	-	23.1µM	-	?
CCOC(=O)c1sc(NC(=O)c2c(OC)cccc2OC)nc1C	-	-	-	-	-	-
COc1c(Br)cc(Br)cc1/C=C1/C(=O)N=C(N)N1C	-	-	-54	-	-	-
CN(C)C(=O)CCc1nc(-c2ccc(C(C)(C)C)cc2)no1	-	-	-	20.6µM	-	16.4µM
Cc1ccc(C2=NN(C(=O)CSc3nnnn3C)C(c3ccco3)C2)cc1 (stereo not given)	-	-	?	?	-	13µM
Cc1cc(C(=O)NNC(C)Cc2ccccc2)no1 (stereo not given)	-	-	-	-	.	-
CC(=O)c1ccc(S(=O)(=O)N(CCCO)Cc2cc3cc(C)ccc3[nH]c2=O)cc1	-	-	?	-	-	-
Cc1cc(NC(=O)CSc2nnc(CNc3ccc(F)cc3)n2C2CCCCC2)no1	-	-	-	?	-	10µM
COC(=O)[C@@]12CCCCN1[C@H](c1ccc(-c3ccc(C(C)=O)cc3)c(OC)c1)[C@@H]1C(=O)N(C)C(=O)[C@@H]12	-	-	-	15µM	-	16µM
Cc1nn2c(-c3ccncc3)nnc2c2ccccc12	-	-	?	?	-	?
COc1ccc(NC(=O)CCCn2c(=O)c3sccc3n(Cc3cccc(C)c3)c2=O)cc1	-	-	-	?	-	?
CCOC(=O)N1CCN(C(=O)C(C)N(c2ccc(Oc3ccccc3)cc2)S(C)(=O)=O)CC1 (stereo not given)	-	-	-	13µM	-	?
COc1ccc(C2/C=C\CN(C(=O)c3ccccc3)C(Cc3ccccc3)C(=O)N2Cc2ccc(F)cc2)cc1 (stereo not given)	.	.	.	.	-	.
CC(C)=CCC[C@@](C)(O)[C@H]1CC=C(C)CC1	.	.	.	-	.	-
CCN(CC)S(=O)(=O)c1ccc(N2CCOCC2)c(NC(=O)CSCc2c(C)noc2C)c1	-	-	-	-	.	-
Cc1noc2ncnc(N3CCN(c4cccc(Cl)c4)CC3)c12	-	-	-	9.2µM	-	16µM
CCCCNc1c(-c2ccc(SC(C)CC)c(OC)c2)nc2ccc(Cl)cn12 (stereo not given)	-	-	-68	21µM	-	26µM
O=C(Nc1ccc2oc(-c3cc(Br)ccc3Cl)nc2c1)c1cc2ccccc2o1	.	.	.	10µM	-	16µM
O=C(CCCNS(=O)(=O)c1cccs1)N1CCc2ccccc2C1	-	-	-	-	-	-
SMILES	CtBP-E1A blk	Six1-Eya2 blk	IL1B secr inh	TDP1 cell noCPT	TDP1 block	DT40 TDP1 CPT
COc1ccc(-c2csc(NC(=O)Cc3ccccc3F)n2)cc1OC	-	-	-64	26µM	-	?
CCOC(=O)C1=CCN(S(=O)(=O)c2cccc(Cl)c2)C1c1ccc(Br)cc1 (stereo not given)	-	-	-	?	.	?
O=S(=O)(NCCCCNS(=O)(=O)c1cccc2cccnc12)c1cccc2cccnc12	.	.	.	-	.	-
COc1ccc(-c2nn(-c3ccccc3)cc2C(=O)N(C)C)cc1	-	-	-	-	.	-
COc1cc(OC)cc(C(=O)OC(C)C(=O)NC2CCCc3ccccc32)c1 (stereo not given)	-	-	-	-	-	-
O=C(c1ccc(OC2CCN(Cc3cccc(OCCO)c3)CC2)cc1)N1CCCC1	-	-	-	-	-	-
CN(Cc1ccc(C(C)(C)C)cc1)C(=O)C1CSC2(C)CCC(=O)N12 (stereo not given)	.	-	-	?	-	16µM
CCn1c(=O)c(CCC(=O)N2CCN(c3ccccn3)CC2)c(C)c2c(C)nn(-c3cccc(C)c3)c21	.	-	-	?	-	14.6µM
Cc1ccc(Cn2c(SCc3ccc(C(=O)O)cc3)nc3cccnc32)cc1	.	.	.	-	-	-
COc1ccc2nc(N3C(=O)/C(=C/c4ccc(Cl)cc4)NC3=S)sc2c1	-	-	-	20.6µM	-	?
O=C(Nc1ccc(Cl)cc1)OCCN1CCN(Cc2ccccc2)CCC1=O	.	.	.	.	-	.
CCOC(=O)c1ccc(NC(=O)c2ccccc2)cc1	-	-	?	-	-	-
O=C(CNC(=O)c1ccc(Cl)cc1Cl)OC1CCCCC1=O (stereo not given)	-	-	-	-	-	-
Cc1[nH]c2ccc(F)cc2c(=O)c1SC(F)(F)C(F)C(F)(F)F (stereo not given)	-	-	-	?	-	?
Nc1nc2ccccc2cc1C(=O)NCc1ccc(Cl)cc1Cl	-	-	-	5.8µM	.	16µM
Cc1cc(C)c2cccc(NC(=S)NC(=O)c3ccccc3)c2n1	-	-	-	13µM	-	16µM
CN(C)CCN1C(=O)c2ccccc2C1=O	-	-	-	-	-	-
COC(=O)Cn1c(=NC(=O)CCS(=O)(=O)c2ccccc2)sc2c(OC)ccc(OC)c21	-	-	-	?	-	20.6µM
Cc1cc(C)c2nc(NC(=O)c3ccc(S(=O)(=O)N4CCC(C)CC4)cc3)sc2c1	.	.	.	-	-	-
CC(C)Sc1ccc(C(=O)Nc2ccc(F)cc2F)cn1	.	-	-	23.1µM	-	?
CCOCCCNC(=O)c1ccc(NC(C)=O)cc1	-	-	-	-	-	-
COC(=O)CCc1sc(Nc2ccc(OC)cc2)nc1-c1ccc(OC)cc1	.	.	.	?	-	?
Cc1cc(C(=O)COc2ccccc2[N+](=O)[O-])c(C)n1C1CC1	-	-	-	?	-	23.1µM
COc1cccc(C(C)NC(=O)Nc2cccc(C(F)(F)F)c2)c1 (stereo not given)	-	-	-	10.3µM	-	20.6µM
CC(=NNc1nc2ccccc2o1)c1ncccn1	-	-89.8	-	13µM	.	-
CC(=O)Nc1ccc(NC(=O)c2csc([C@H]3C[C@H](O)[C@@H](CO)O3)n2)cc1	-	-	-	-	.	-
